The results in this text go back to PubChem BioAssay.

Calls of active or inactive are those of the source. Unless noted, how the calls were made is not given here.

Assay [1] can be described thus: HepG2 liver cancer cell viability effects, profiling panel, resazurin fluorescence, 24 h, PK04 Diversity Set (AID 1172). Further: test concentration not given here. Particulars: higher = more signal. Background: Alamar Blue is a resazurin reagent that responds to reducing activity.
Assay [2] can be described thus: basal S. cerevisiae growth modulation, no modifier, primary screen, OD600, strain BY4716, 24 h, basal condition (AID 1173). The following applies: OD600, 24 h, higher = more signal, called active from +8 up or from −8 down.
The nature of assay [3]: MM1S myeloma cell viability, profiling panel, resazurin fluorescence, basal, 24 h, PK04 Diversity Set (AID 1174).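 Further: MM1S multiple myeloma cell line; test concentration not given here.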 The following applies: higher = more signal, called active from +8 up or from −8 down.
Assay [4] addresses Dihydroorotate dehydrogenase (quinone), mitochondrial (Plasmodium falciparum (isolate 3D7)) (UniProt Q08210). The assay can be described thus: PfDHODH enzyme inhibitors, primary screen, biochemical, C-terminal His tag, absorbance 600 nm (AID 1175).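 Further: recombinant parasite enzyme with a five histidine tag at its C terminus; test concentration not given here.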 The following applies: DCIP absorbance 600 nm, higher = more signal, called active from +8 up or from −8 down.
Assay [5] in a line: P. aeruginosa biofilm formation inhibitors, primary screen, strain PAO1, LB-PBS medium, absorbance 600 nm (AID 1176). Further: test concentration not given here. Particulars: P. aeruginosa PAO1 growth/biofilm, A600, 12 h; higher = more signal.
Assay [6] is described as follows: S. cerevisiae RM11-1a growth modifiers, primary screen, strain RM11-1a, OD600, basal, 24 h (AID 1177).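 Further: cultures grown under basal conditions with no added stressor; test concentration not given here.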 Particulars: OD600, 24 h, higher = more signal, called active from +8 up or from −8 down.
Assay [7] is described as follows: E. coli acrAB mutant growth effects, primary screen, E. coli filamentation inducers, strain DRC39, OD650, 24 h (AID 1178).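 Further: growth measured as culture turbidity by optical density at 650 nm; test concentration not given here.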 The following applies: higher = more signal, called active from +8 up or from −8 down.
The nature of assay [8]: E. coli acrAB mutant growth effects, primary screen, E. coli filamentation inducers, strain DRC39, OD650, 48 h (AID 1179).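 Further: screen aims at cell division blockers that make cells filament.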 Particulars: E. coli DRC39 delta-acrAB growth, higher = more signal, called active from +8 up or from −8 down.
Assay [9] in a line: RPMI8226 myeloma cell viability, profiling panel, resazurin fluorescence, basal, 24 h, PK04 Diversity Set (AID 1180).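 Further: RPMI8826 multiple myeloma cell line at 5000 cells per well; test concentration not given here.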 The following applies: higher = more signal.
Assay [10] deals with E3 ubiquitin-protein ligase XIAP (Homo sapiens) (UniProt P98170). The assay is described as follows: XIAP binders, primary screen, biophysical, small-molecule microarray, fluorescence 635 nm (AID 1181).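 Further: score merges 667 nm emission and signal to noise over triplicate slides.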 Particulars: small-molecule microarray binding, higher = more signal.
Chain of E3 ubiquitin-protein ligase XIAP (Homo sapiens) (P98170 whole entry, looked up): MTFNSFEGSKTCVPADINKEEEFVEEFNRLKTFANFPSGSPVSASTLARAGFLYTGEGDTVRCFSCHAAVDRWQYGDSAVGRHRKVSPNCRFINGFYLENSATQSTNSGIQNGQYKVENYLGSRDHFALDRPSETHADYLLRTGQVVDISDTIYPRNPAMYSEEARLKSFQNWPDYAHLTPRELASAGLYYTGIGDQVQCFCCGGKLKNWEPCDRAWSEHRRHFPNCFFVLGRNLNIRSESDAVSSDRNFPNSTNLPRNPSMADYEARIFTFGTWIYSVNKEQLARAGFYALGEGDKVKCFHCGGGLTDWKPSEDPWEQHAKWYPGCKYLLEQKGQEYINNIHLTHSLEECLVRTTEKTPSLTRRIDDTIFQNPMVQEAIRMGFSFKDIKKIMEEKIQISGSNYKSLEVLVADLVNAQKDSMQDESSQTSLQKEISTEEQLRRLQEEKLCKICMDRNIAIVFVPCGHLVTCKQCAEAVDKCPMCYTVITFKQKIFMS

Chain of Dihydroorotate dehydrogenase (quinone), mitochondrial (Plasmodium falciparum (isolate 3D7)) (Q08210 whole entry, looked up): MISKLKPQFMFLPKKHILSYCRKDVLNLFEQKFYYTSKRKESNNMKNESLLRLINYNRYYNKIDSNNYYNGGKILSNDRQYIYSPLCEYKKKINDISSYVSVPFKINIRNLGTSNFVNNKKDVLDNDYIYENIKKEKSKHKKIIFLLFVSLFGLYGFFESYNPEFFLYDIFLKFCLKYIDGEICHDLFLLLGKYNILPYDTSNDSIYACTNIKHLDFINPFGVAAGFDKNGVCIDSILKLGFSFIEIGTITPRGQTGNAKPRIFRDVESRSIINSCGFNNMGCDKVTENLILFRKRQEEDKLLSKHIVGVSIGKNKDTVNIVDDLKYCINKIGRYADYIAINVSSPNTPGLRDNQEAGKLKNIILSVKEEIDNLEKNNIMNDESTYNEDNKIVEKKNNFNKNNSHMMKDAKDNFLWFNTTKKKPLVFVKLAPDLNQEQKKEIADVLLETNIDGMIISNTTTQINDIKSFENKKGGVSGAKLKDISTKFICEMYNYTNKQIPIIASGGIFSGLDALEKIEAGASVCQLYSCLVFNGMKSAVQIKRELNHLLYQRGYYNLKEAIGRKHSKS

Consider `C=CC[C@@]12N=C(c3ccc(OCCCO)cc3)O[C@@H]1c1ccccc1N(CCC)C2=O`, for which the z-score is 0.167 in assay [1]; -2.22 (inactive) in assay [2]; -1.19 (inactive) in assay [3]; 1.2 (inactive) in assay [5]; 0.829 (inactive) in assay [6]; 0.215 (inactive) in [7]. Besides, the z-score is 1.02 (inactive) in [8] and -0.473 in [9]. Also, the composite z-score in assay [4] is -0.147 (inactive); in assay [10] it was -0.132.
Turning to `COCC(=C=CC[C@H](O)c1ccccc1OCCO)C[C@H](O)COCc1ccccc1`, the z-score in assay [1] was 0.0129; in assay [2], -2.91 (inactive); in assay [3], 0.442 (inactive); in assay [5], -0.566 (inactive); in assay [6], -0.482 (inactive); in assay [7], -0.348 (inactive). In addition, the z-score in assay [8] is -0.456 (inactive); in [9], 0.623. Moreover, the values for the composite z-score in [4] and in assay [10] were -2.21 (inactive) and 0.151, respectively.
As for `CC[C@@H]1C=C(C(=O)O)[C@H](c2ccc(OC)cc2)N1S(=O)(=O)c1ccc(C)cc1`, the z-score is -0.896 in assay [1]; 0.77 (inactive) in [2]; -0.675 (inactive) in [3]; -0.281 (inactive) in [5]; -0.391 (inactive) in assay [6]; -0.826 (inactive) in assay [7]. The figures for the z-score in assay [8] and in assay [9] were -0.521 (inactive) and -1.16, respectively. Also, the composite z-score is -1.09 (inactive) in [4] and -0.0286 in assay [10].
For `O=C(NCCN1CCOCC1)[C@@H]1c2ccccc2C(=O)N(Cc2ccc(OC(F)(F)F)cc2)[C@H]1c1ccc(CO)cc1`, the z-score in [1] is -0.129; in assay [2] it was -0.559 (inactive); in [3] it was 0.0245 (inactive); in assay [5] it was 0.925 (inactive); in assay [6], -0.449 (inactive); in [7], 0.248 (inactive). The z-score was -0.322 (inactive) in assay [8] and 0.546 in assay [9]. Moreover, the composite z-score was -0.0449 (inactive) in [4] and 0.0151 in assay [10].
Regarding `CCCCC(O)C1C=CC2C(=O)N(c3ccccc3)C(=O)C2N1Nc1ccccc1` (stereo not given), the z-score was 0.281 in assay [1]; -1.67 (inactive) in assay [2]; -0.125 (inactive) in assay [3]; -0.0625 (inactive) in [5]; 0.632 (inactive) in assay [6]; -0.407 (inactive) in [7]. Besides, the values for the z-score in [8] and in assay [9] were 0.483 (inactive) and -0.0096, respectively. The composite z-score is 0.477 (inactive) in assay [4] and 0.366 in assay [10].
Take `Cc1ccc(C(C)CC(O)C2C=CC3C(=O)N(C)C(=O)C3N2Nc2ccccc2)o1` (stereo not given): the z-score in assay [1] was -0.243; in [2] it was 0.372 (inactive); in [3], -0.855 (inactive); in assay [5] it was 0.695 (inactive); in assay [6] it was 0.051 (inactive); in assay [7], -1 (inactive). For the same molecule, the z-score in [8] was -0.466 (inactive); in [9] it was -0.874. The values for the composite z-score in assay [4] and in assay [10] were 0.164 (inactive) and 0.198, respectively.
With `CC(C)C(=C=CC[C@H](O)c1ccccc1OCCO)C[C@H](O)c1cc(Cl)cc(Cl)c1O`, the z-score in [1] was 0.271; in assay [2], -5.59 (inactive); in assay [3] it was -0.702 (inactive); in [5], 0.731 (inactive); in assay [6] it was -0.17 (inactive); in [7] it was 0.215 (inactive). Besides, the z-score in assay [8] was -0.0849 (inactive); in [9], -0.628. Further, the composite z-score was -2 (inactive) in [4] and -0.0448 in assay [10].
As for `COC(=O)[C@@]1(Cc2ccc(F)cc2)[C@H]2c3cc(C(=O)N4CCCC4)n(Cc4ccccn4)c3C[C@H]2CN1C(=O)c1ccccc1`, the z-score in assay [1] was -1.52; in [2] it was 1.32 (inactive); in assay [3], -2.15 (inactive); in assay [5] it was 1.03 (inactive); in [6], 0.938 (inactive); in assay [7], -0.81 (inactive). The z-score in [8] was -0.962 (inactive); in [9], -2.45. The composite z-score was 0.29 (inactive) in assay [4] and 0.0945 in assay [10].
With `CN1C(=O)[C@@H]2[C@@H](CC(COc3ccccc3)=C3[C@@H](CCc4ccccc4)OB(O)C[C@@H]32)C1=O`, the z-score in [1] is -0.418; in assay [2], -1.87 (inactive); in assay [3] it was -0.675 (inactive); in assay [5], 0.2 (inactive); in assay [6], -0.0646 (inactive); in assay [7] it was 0.0204 (inactive). The figures for the z-score in assay [8] and in assay [9] were -0.0443 (inactive) and -0.861, respectively. Besides, the composite z-score in assay [4] was -0.399 (inactive); in assay [10], -0.02.
Turning to `COC(=O)[C@@]1(Cc2ccc(OC)cc2)[C@H]2c3cc(C(=O)N(C)C)[nH]c3C[C@H]2CN1C(=O)c1ccccc1`, the z-score in [1] is -0.576; in [2], 0.304 (inactive); in assay [3], -0.798 (inactive); in assay [5] it was -0.471 (inactive); in [6] it was 0.68 (inactive); in [7], -0.151 (inactive). In addition, the z-score in assay [8] was 0.192 (inactive); in assay [9], -0.247. The composite z-score was -0.309 (inactive) in [4] and -0.147 in assay [10].
`COc1ccc([Si](C)(C)[C@@H]2[C@@H](CC(=O)N3CCC[C@H]3CO)O[C@]3(C(=O)N(Cc4cccc(N5CCCCC5=O)c4)c4ccccc43)[C@H]2C)cc1`: the z-score was -1.26 in assay [1]; -0.51 (inactive) in assay [2]; -2 (inactive) in assay [3]; 0.319 (inactive) in assay [5]; 0.625 (inactive) in [6]; 0.894 (inactive) in [7]. Also, the values for the z-score in assay [8] and in assay [9] were 0.6 (inactive) and -2.68, respectively. The composite z-score in assay [4] is -0.877 (inactive); in assay [10], 0.0167.
Turning to `C=CCN1Cc2ccccc2[C@H]2OC(c3ccc(OCCCO)cc3)=N[C@@]2(CCS(=O)(=O)c2ccccc2)C1=O`, the z-score was -0.439 in assay [1]; 1.11 (inactive) in [2]; -0.321 (inactive) in assay [3]; 1.2 (inactive) in assay [5]; 0.86 (inactive) in assay [6]; -0.135 (inactive) in assay [7]. The z-score was -0.342 (inactive) in assay [8] and -0.0829 in assay [9]. For the same molecule, the values for the composite z-score in assay [4] and in [10] were 0.2 (inactive) and -0.0599, respectively.
For the molecule `Cc1ccc(S[C@]2(C(=O)NCc3ccccc3)CC(=O)N(Cc3ccccc3C(F)(F)F)[C@@H]2c2ccc(CO)cc2)cc1`, the z-score in [1] was -0.704; in [2] it was -0.359 (inactive); in [3] it was 0.103 (inactive); in assay [5], 0.416 (inactive); in assay [6] it was -1.38 (inactive); in assay [7] it was 0.57 (inactive). Moreover, the z-score in [8] is 1.46 (inactive); in [9], -0.307. Besides, the composite z-score was -1.27 (inactive) in assay [4] and 0.109 in assay [10].
